# Bioassay records from PubChem.
# eIF4H inh = human eIF4H binding inhibitors, primary screen, translation initiation inhibitor project, biochemical, uHTS, fluorescence polarization. Eukaryotic translation initiation factor 4H (Homo sapiens), Q15056. eIF4H fluorescence polarization binding assay. inhibition, % at 35 µM. 0.94% of 290,000 active;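 also: calls also rest on retests at 20 µM and on dose response follow-up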
# PABP1 MLLE inh = inhibitors of PABP1 MLLE–PAM2 peptide binding, primary screen, biochemical, fluorescence polarization, FITC-PAM2, GST-MLLE; 0.36% of 360,000 active; Polyadenylate-binding protein 1 (Homo sapiens), P11940; inhibition, % at 20 µM; in the data active = inhibition above about 35%, passing the limit was not always enough;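 also: plate controls were DMSO wells with GST-MLLE for no effect and wells lacking GST-MLLE protein for full effect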
# PABP polyA inh = PABP poly(A) RNA binding inhibitors, primary screen, biochemical, fluorescence polarization, uHTS; 1% of 290,000 active; Polyadenylate-binding protein 1 (Homo sapiens), P11940; inhibition, % at 35 µM;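 also: calls also rest on retests at 20 µM and on dose response follow-up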
# CendR NRP1 mod = modulators of CendR peptide binding to NRP-1, primary screen, biochemical, fluorescence polarization, uHTS. inhibition, % at 25 µM. FAM-RPARPAR peptide binding to NRP-1. AID 602438, 2012. Neuropilin-1 (Homo sapiens), O14786. 0.85% of 360,000 active;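 active = inhibition or corrected inhibition above about 18%, plus a signal ratio from 0.5 to 1.5, limit read from the data, passing the limit was not always enough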
# Active calls of the source: *; ? = inconclusive; / = not tested or not shown; + = active, no number. An excerpt weighted towards active compounds, which were near 2.1% of everything screened. Unless noted, no rule for the calls is given here.
SMILES,eIF4H inh,PABP1 MLLE inh,PABP polyA inh,CendR NRP1 mod
O=c1c2[nH]c3ccc(F)cc3c2ncn1CCCN1CCOCC1,-1,-4,-6,47*
COc1ccccc1-n1cnnc1SC(C)C(=O)NCC1CCCO1 (stereo unspecified),/,5,/,9
O=C(CCS(=O)(=O)c1cccc2nonc12)Nc1ccc(Br)cc1,-5,11,11,-9
CCCNC(=O)CCn1c(=S)oc2ccccc21,-1,-1,10,-10
O=C1CCCc2c1cc(C(=O)NC1CCSC1=O)c(=O)n2-c1ccccc1 (stereo unspecified),-2,16,-7,30*
CCC1(CC)NC(=O)N(CC(=O)NC(=O)NCc2ccccc2)C1=O,-2,-91,23,2
O=C(NCc1cccc2ccsc12)c1cccs1,/,-1,/,-2
CC(C)N(Cc1ccccc1)C(=O)COC(=O)c1cnc(Cl)c(Cl)c1,/,10,/,13
N#Cc1c(N)n(-c2ccc(C(=O)O)cc2)c2nc3ccccc3nc12,80*,-43,37,-78
N#CC1=C(N)C2=CCCC[C@H]2[C@H](c2ccc(Br)cc2)C1(C#N)C#N,51,15,10,-18
Cc1ccc(CN2CCN(Cc3ccncc3)CC2CCO)o1 (stereo unspecified),4,2,-12,4
CCN1C/C(=C\c2cccc(C)c2)c2nc3ccccc3c(C(=O)O)c2C1,?,/,88*,/
COc1ccc(NC2CCCN(C(=O)CSc3ccncc3)C2)cc1 (stereo unspecified),-10,2,-7,23*
Cc1cc(=S)cc(C)n1CCCO,-6,21,-1,32*
Cc1nn(-c2ccccc2)c(C)c1C(=O)OCC(=O)N(C)C1CCS(=O)(=O)C1 (stereo unspecified),3,-7,20,10
O=C(Nc1ccc2c(c1)Cc1ccccc1-2)c1cccnc1,1,-6,-7,20*
CC(=O)Nc1ccc(S(=O)(=O)/N=C2/NC(=O)/C(=C\c3ccco3)S2)cc1,88*,-1,74*,-130
COC(=O)CCC(=O)OC1(C)C(=O)C=C2C=C(C3CC3)N(CCCOC(C)C)C=C2C1=O (stereo unspecified),60,23,22,20
COC(=O)CCCC1=CC2=CC(=O)C(C)(OC(=O)c3cccs3)C(=O)C2=CN1CCCCO (stereo unspecified),85,20,34,40*
CCN(CCO)c1nc(SC)nc2c1sc1nc(-c3ccco3)c3c(c12)CCC3,85*,21,73*,0
CC(C)CCNC(=O)C(C)N(C(=O)c1snc(C(N)=O)c1N)c1cnc2ccccc2c1 (stereo unspecified),5,-4,51*,6
CCOC(=O)Cn1c(=NC(=O)C2COc3ccccc3O2)sc2cc(S(N)(=O)=O)ccc21 (stereo unspecified),12,14,1,-1
COc1ccc(N2CCCC2)c(NC(=O)c2ccc(Br)o2)c1,16,10,10,61*
COc1cc(-c2nnc(SCC(=O)c3ccccc3)o2)cc(OC)c1OC,-7,-73,1,1
Cc1cc(Cl)ccc1NC(=O)c1ccc2c(c1)CCN2S(C)(=O)=O,-5,-1,7,16*
SMILES,eIF4H inh,PABP1 MLLE inh,PABP polyA inh,CendR NRP1 mod
O=C1NC(=O)C(c2ccccc2[N+](=O)[O-])=C1Nc1ccc(O)c(Cl)c1,67*,27,40*,8
N#C/C(=C(/O)COC(=O)CCc1ccc(S(=O)(=O)N2CCOCC2)cc1)c1nc2ccccc2[nH]1,81,-12,41*,-50
Cc1ccccc1NC(=O)CCS(=O)(=O)c1ccc(Br)s1,58*,4,20,-3
COC(=O)/C=C1/S/C(=N/N=C/c2ccco2)NC1=O,-5,-30,-6,-6
Cc1ccc(-c2cc(C(=O)Nc3ccc(S(=O)(=O)Nc4nccs4)cc3)c3ccccc3n2)c(C)c1,60*,22,+,-20
O=C(NCCc1ccccc1Cl)c1cc(COc2ccc(F)cc2F)on1,-20,-14,1,2
Cc1cc(C)c2oc(C(=O)N3CCN(C)CC3)cc(=O)c2c1,7,12,1,6
C/C=C(/C)C(=O)Nc1cccc(C2=NOC3(C2)C[C@@H](C(N)=O)N(C(=O)CC(c2ccccc2)c2ccccc2)C3)c1 (stereo partly specified),-2,-11,4,2
O=C1NC(C2CC3C=CC2C3)Nc2ccccc21 (stereo unspecified),/,4,/,-6
Cc1ccc2[nH]c3c(c2c1)CN(C(=O)CN1CC(C)OC(C)C1)CC3 (stereo unspecified),?,-6,?,-58
O=C1CC(c2ccco2)CC(O)=C1C=Nc1cc(Cl)ccc1O (stereo unspecified),92*,8,77*,-23
CC(=O)NC1C(=O)N(CCc2ccccc2)c2ccc(Br)cc21 (stereo unspecified),1,13,7,35*
CC(=O)Nc1ccc(S(=O)(=O)NCc2ccc3c(c2)cc(C)n3C)cc1,55*,50,60*,8
COc1ccc2oc(=O)c(C(=O)OCc3ccccc3)cc2c1,-4,43*,7,3
C#CCOCCOCCOCCNc1nc(N2CCN(C(=O)Cn3cc(CCCN=C(N)N)nn3)CC2)nc(N2CCN(C(=O)Cn3cc(CC(C)O)nn3)CC2)n1 (stereo unspecified),/,-5,/,25*
CC(CN1CCOCC1)OC(=O)c1ccc2c(c1)OCCO2 (stereo unspecified),7,-2,6,27*
CC1NC(=O)c2ccccc2-n2c1nc1ccc(F)cc1c2=O (stereo unspecified),/,-8,/,-1
O=C(CSc1ccccn1)N/N=C/C=C/c1ccccc1,-7,-6,?,22*
CCOC(=O)c1nc(Nc2ccccc2)c2ccccc2n1,-6,0,-8,-12
CC(C)(C)C(C(=O)NC1CCCC1)N1CCN(c2ncccc2C#N)CC1 (stereo unspecified),/,/,/,30*
O=C(NC(=S)NC1CCSC1=O)c1ccc([N+](=O)[O-])cc1 (stereo unspecified),1,48*,6,-4
O=c1oc2ccc(Cl)cc2nc1/C=C(\O)c1ccco1,3,-78,21,133
CC1=Nc2ccccc2N=C(NC(=O)CSC(=S)N2CCCCC2)C1c1ccccc1 (stereo unspecified),-6,4,0,37*
COc1ccc2c(c1)N(C)/C(=C1/SC(=NCc3ccccc3)N(c3ccccc3)C1=O)S2,-2,-75,8,27*
COc1ccc(S(=O)(=O)N(C)C[C@H]2Oc3ccc(NC(=O)c4ccncc4)cc3C(=O)N([C@H](C)CO)C[C@@H]2C)cc1,/,-11,/,-11
SMILES,eIF4H inh,PABP1 MLLE inh,PABP polyA inh,CendR NRP1 mod
COc1cc(CC(=O)O)ccc1OCc1ccccc1,4,6,5,26*
O=C(CSc1ccccn1)N/N=C/c1c[nH]c2ccccc12,-4,-4,-1,2
COc1ccccc1NS(=O)(=O)c1cc(N/C(=N\S(=O)(=O)c2ccccc2)c2ccc(F)cc2)ccc1Cl,-4,3,-13,34*
CCOc1ccccc1NC(=O)NNS(=O)(=O)c1cc(C)ccc1C,14,5,11,20
Cc1cccc(NC(=O)CN(CC2CCCO2)C(=O)c2oc3ccccc3c2C)c1C (stereo unspecified),/,4,/,4
CC(=O)Nc1ccc(NC(=S)NC(=O)c2ccc([N+](=O)[O-])cc2)cc1,3,40*,3,-1
